Compound activity: PubChem, Center for Chemical Genomics, University of Michigan
Dicer processing = human Dicer pre-microRNA cleavage inhibition | cat-ELCCA pre-miR-21 Dicer processing, chemiluminescence; stronger effect = higher value | z-score at 25 µM | 6% of 47,000 active | AID 1347074; in the data active = z-score above about 3, passing the limit was not always enough;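 note: higher signal means more uncleaved substrate so more Dicer inhibition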
Of the large screens only hits and unclear results are named; the others gave an inactive call. Shown is part of a subset that was picked to be rich in hits.

CC12CC3CC(Br)(C1)CC(C(=O)O)(C3)C2 (centres undefined)	none
CN1Cc2sccc2C(c2ccc(O)c(O)c2)C1 (centres undefined)	Dicer processing 4.8
CCOC(=O)c1cc(C(C)(C)C)n(-c2ccc(N3CCOCC3)cc2)c1C	none
CCCOCCOC(=O)C1=C(C)NC2=C(C(=O)CC(C)(C)C2)C1c1ccsc1 (centres undefined)	Dicer processing 5.1
c1ccc(Cc2cn3cc(-c4ccccc4)nc3s2)cc1	none
COc1ccc(C(=O)/C(C#N)=C/NC2CCN(Cc3ccccc3)CC2)cc1	none
Cc1c(C)c(C)c2[nH]c(-c3ccc4c(c3)OCO4)nc2c1C	none
COc1ccc(O)c(C2=NN3C(C2)c2ccccc2OC3c2cccnc2)c1 (centres undefined)	none
CCCOC(=O)C1=C(C)NC2=C(C(=O)CC(C)(C)C2)C1c1ccc(SC)cc1 (centres undefined)	none
CSc1nc(-c2ccccn2)nc(N)c1C#N	none
O=C1C(=O)N(Cc2ccccc2)c2ccccc21	none
c1ccc(-c2cc3ccccn3c2)cc1	none
CCOC(=O)N/N=C(\C)c1ccc(C(F)(F)F)cc1	none
CCCCCCCc1c(O)c2cccc3c4c(n(c1=O)c23)CCCC4	none
CCOC(=O)N1CCc2c(sc3c2C(=O)NC(c2cc(Br)ccc2OC)N3)C1 (centres undefined)	none
Brc1ccc2c(c1)CN(Cc1ccccc1)CO2	Dicer processing 4.5
CCOC(=O)c1c(N)oc2c(-c3ccc(C)c(C)c3)c3c(C(=O)OCC)c(N)oc3cc12	Dicer processing 5
Cc1cc(NC(=O)C2Sc3nnc(C)n3NC2c2ccc(Cl)cc2)ccc1Br (centres undefined)	Dicer processing 3.7
CC1=C(C(=O)OCC(C)C)C(c2ccccc2F)C2=C(CC(c3cccs3)CC2=O)N1 (centres undefined)	none
CC(C)c1ccc(C2C(C(=O)c3cccs3)=C(O)C(=O)N2CCCN2CCOCC2)cc1 (centres undefined)	none
O=C1CC(c2ccccc2)CC(=O)N1c1ccc(N2CCOCC2)cc1	none
COc1cc(O)ccc1C1Nc2ccc(C)cc2-c2cc(C)nn21 (centres undefined)	none
CC(C)S(=O)(=O)c1csc(NC(=O)N=S(C)(=O)c2ccc(Cl)cc2)c1Cl (centres undefined)	none
CN(C(=O)Cn1c(-c2cncs2)nc2ccccc21)c1ccccc1	none
CC1=C(C(=O)OCCOC(C)C)C(c2cccs2)C2=C(CC(c3cccs3)CC2=O)N1 (centres undefined)	Dicer processing 4.1
COc1ccc(-n2c(CCC(=O)O)ccc2-c2cccs2)cc1	none
CC1CC(C)CN(c2nc3nonc3nc2Nc2ccc3c(c2)OCO3)C1 (centres undefined)	none
N#CC(C#N)=NNc1ccc(F)c(C(F)(F)F)c1	none
COc1ccc(C2Nc3ccccc3-c3cc(C)nn32)c(OC)c1 (centres undefined)	none
CC(C)(C)c1cc2nc(-c3cc(C(F)(F)F)cc(C(F)(F)F)c3)cc(=O)n2[nH]1	none
CCCCOC(=O)c1cccc2c1-c1ccccc1C2=O	none
CN(CCOC(=O)c1ccc(Cl)cc1)c1nc2cc(Cl)ccc2s1	none
NC(/C=C/c1cc(C(F)(F)F)cc(C(F)(F)F)c1)=N\O	none
O=C1CC(c2ccc(F)cc2)Cc2c1cnc1[nH]n(-c3ccccc3)c(=O)c21 (centres undefined)	none
O=C(Nc1c(C(=O)c2ccc(F)cc2)oc2ccccc12)c1ccccc1	none
N/C(=N\O)c1cnccc1C(F)(F)F	none
O=C(Cn1nc(C(F)(F)F)c2c1CCCC2)NCc1cccs1	none
CCOc1ccccc1C1C(C#N)=C(C)NC2=C1C(=O)CC(c1ccc(Cl)cc1)C2 (centres undefined)	none
Clc1ccc(/C=N/Nc2cc(-c3ccccc3)nc3ncnn23)c(Cl)c1	none
O=C(O)/C=C/C(=O)Nc1ccc(C2CCCCC2)cc1	none
O=[N+]([O-])c1ccc(/C=C/C2Oc3ccccc3C3CC(c4cccs4)=NN23)o1 (centres undefined)	Dicer processing 6.5
O=C1CC(c2nc3ccccc3n2Cc2ccccc2Cl)CN1c1ccccc1 (centres undefined)	Dicer processing 4
Nc1cc(NC(=O)c2ccccc2O)ccc1Cl	Dicer processing 5.6
Cc1ccc(O)c(C2=NN3C(C2)c2ccccc2OC3c2ccncc2)c1 (centres undefined)	none
Cc1ccc(C(C2=C(O)CC(C)(C)CC2=O)C2C(=O)CC(C)(C)CC2=O)o1 (centres undefined)	none
CCOC(=O)c1sc(SC(C)C)c(C#N)c1-c1ccc(Cl)cc1	Dicer processing 5
CCOC(=O)c1cc2ccccc2c(=O)s1	none
Cc1nc2ccccn2c1-c1csc(Nc2cccc(O)c2)n1	Dicer processing 6.5
CN(C)CCCN1c2ccccc2CCc2ccc(Cl)cc21	none
CCC(C)OC(=O)C(C)Oc1ccc2c(=O)c(-c3ccccc3)coc2c1 (centres undefined)	none
CC(C)(C)C(=O)NC(=O)Nc1cc(C(F)(F)F)cc(C(F)(F)F)c1	none
CCOC(=O)c1cc(C(C)(C)C)nn1Cc1c(C)cc(C)cc1C	none
C(=C\c1nnnn1-c1ccccc1)/NCc1ccccc1	none
Oc1ccc(Cl)cc1-c1ccnc2cc(-c3ccccc3)nn12	Dicer processing 9.3
O=C(c1cc2n(n1)C(C(F)(F)F)CC(c1ccccc1)N2)N1CCOCC1 (centres undefined)	Dicer processing 3.6
COc1cccc2c1c(NC(=O)CSCC(=O)O)nn2C	none
O=C(Oc1cccc2[nH]ccc12)c1ccc(C(F)(F)F)cc1	none
O=c1c(Cc2ccc(Cl)c(Cl)c2)c(-c2ccccc2)oc2ccccc12	none
CCOC(=O)/C(N=Nc1ccc(C)cc1C)=C(\C)O	none
CCOC(=O)CSc1nc(O)cc(=O)[nH]1	none
Nc1nc2c(c(=O)[nH]1)C(c1ccc(OCc3ccccc3F)cc1)CC(=O)N2 (centres undefined)	none
NC(=S)NNc1ccc(Cl)c(Cl)c1	none
CCCCNS(=O)(=O)c1cccc2c(N)cccc12	none
O=c1/c(=C/c2cccs2)sc2nnc(-c3ccc(Cl)cc3)n12	none
O=C(O)CCSc1nc2ccccc2[nH]1	none
O=S(=O)(CCSc1nccc(-c2cccs2)n1)c1ccc(F)cc1	none
N#Cc1nc(COc2ccccc2Cl)oc1N1CCCC1	none
C=CCN(C(=O)c1ccc(Cl)cc1)c1ccccc1C(=O)NCC(=O)OCC	none
O=C(Nc1ccc(N2CCOCC2)cc1)c1ccc(-n2cccn2)cc1	none
CC[C@H]1OC(=O)C[C@@H](O)[C@H](C)[C@@H](O[C@@H]2O[C@H](C)[C@@H](O[C@H]3CC(C)(O)[C@@H](O)[C@H](C)O3)[C@H](N(C)C)[C@H]2O)[C@@H](CC=O)C[C@@H](C)C(=O)/C=C/C(C)=C/[C@@H]1CO[C@@H]1O[C@H](C)[C@@H](O)[C@@H](OC)[C@H]1OC (some centres undefined)	none
CCc1ccc(NC2CC(=O)N(c3ccc(C)cc3Br)C2=O)cc1 (centres undefined)	Dicer processing 3.3
COC(=O)C(CCSC)NC(=O)c1cc2c(n(-c3ccccc3)c1=O)CCCC2=O (centres undefined)	none
Cc1cccc(Nc2cc(C)nc3ncnn23)c1	none
COc1ccc(OC)c(S(=O)(=O)N(C(=O)c2cccnc2)c2ccc3oc(=O)sc3c2)c1	none
CN(/N=C/c1ccccc1Cl)c1ncc(C(F)(F)F)cc1Cl	none
Cc1noc(C)c1NC(=O)NC1CCCCNC1=O (centres undefined)	none
COc1ccc(-c2c(-c3ccc(OC)c(OC)c3)c(C)n(C)c2C)cc1OC	none
CCOc1cccc(=O)c2c(C)n(-c3ccc(C(=O)O)cc3)c(C)c12	Dicer processing 10
COc1ccccc1NC(=O)Nc1nc(-c2ccc(F)c(F)c2)cs1	none
NC(=O)C1=CN(C(=O)Nc2ccc(Cl)cc2)CCC1C(F)(F)F (centres undefined)	none
CC(C)Oc1ccccc1C1Nc2ccccc2NC2=C1C(=O)CC(c1ccccc1)C2 (centres undefined)	Dicer processing 5.7
Cc1ccc(-c2noc(CSc3nc(N)cc(=O)[nH]3)n2)cc1	none
Cc1cc(=O)n2ncnc2n1CC(=O)NNC(=S)Nc1ccc(Cl)cc1Cl	none
CC(Cc1c[nH]c2ccccc12)C(=O)O (centres undefined)	Dicer processing 5
